Several values for one entry are separate records, joined by “and”; a condition that tells them apart may be missing. Identical values can stand only once. Results filed as inconclusive are left out. Some compounds were tested as several samples or in several runs, with calls that do not always agree. Activity calls are given as the source filed them. Unless noted, calls follow the shape of the dose curve; as a rule, active = well fitted curve in the direction sought with a large enough effect in the repeat runs; inconclusive = weak or mixed curves; inactive = no such curve, though single readings can be large; an effect the other way counts as inactive or inconclusive.

Test [1] is described as follows: qHTS assay to identify small molecule antagonists of the thyroid receptor (TR) signaling pathway - cell viability counter screen (AID 743064). Also: nearly all actives have a fitted effect of over 50% in size. Also: potency is read from the fitted curve at half-maximal effect. In a few lines:
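Rat GH3 pituitary tumor cells stably expressing two TR response elements driving luciferase were plated, rested 4 h, then dosed with library compounds and T3 (1 nM final). After 23.5 h at 37 °C, CellTiter-Fluor was added for 30 min and fluorescence recorded.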
For orientation: qHTS replaces the single test concentration by a dilution series.

Test [2] has as its system thyroid hormone receptor (rat, GH3 cells). Put plainly: qHTS assay to identify small molecule agonists of the thyroid receptor (TR) signaling pathway (AID 743066; calls by dose curve).
For test [3], the target named is Estrogen receptor (Homo sapiens) (UniProt P03372). Nature of the test: qHTS assay to identify small molecule antagonists of the estrogen receptor alpha (ER-alpha) signaling pathway (AID 743069; active = well fitted curve in the direction sought with a large enough effect in the signal ratio in the repeat runs, not every such curve was filed as active; the % refers to the signal ratio). An outline of the steps:
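Reporter cells (ER-alpha-bla, HEK293 background) are conditioned overnight in stripped-serum medium (2% charcoal-stripped FBS). Compound and 17beta-estradiol exposure runs 18 hr at 37C, 5% CO2.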

A short description of test [4]: qHTS assay to identify small molecule antagonists of the estrogen receptor alpha (ER-alpha) signaling pathway - cell viability counter screen (AID 743074; calls by dose curve;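 also: HEK293 cells carrying ER-alpha-UAS-bla reporter stimulated with 17beta-estradiol; nearly all actives have a fitted effect of over 45% in size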; also: potency is read from the fitted curve at half-maximal effect).
In test [5] the target is Estrogen receptor (Homo sapiens) (UniProt P03372). Nature of the test: qHTS assay to identify small molecule agonists of the estrogen receptor alpha (ER-alpha) signaling pathway (AID 743075; calls by dose curve;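 also: HEK293 GripTite cells with ER-alpha and UAS-driven beta-lactamase reporter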).
Test [6] shares this target. Put plainly: qHTS assay to identify small molecule agonists of the estrogen receptor alpha (ER-alpha) signaling pathway using the BG1 cell line (AID 743079). Also: nearly all actives have a fitted effect of over 20% in size.
Test [7] is described as follows: qHTS assay to identify small molecule antagonists of the estrogen receptor alpha (ER-alpha) signaling pathway using the BG1 cell line (AID 743080; calls by dose curve;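 also: BG1 cells stimulated with 17beta-estradiol alongside compound; series mostly up to about 70 µM; nearly all actives have a fitted effect of over 25% in size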). An outline of the steps:
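BG1-Luc-4E2 cells (endogenous full-length ER-alpha, stable 4×ERE-luciferase) were starved 5 days in phenol-red-free medium with 10% charcoal-stripped FBS, plated 24 h, then given compound plus 17beta-estradiol for 21.5 h at 37 C; ONE-Glo luminescence read after 30 min.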

Test [8] can be described thus: qHTS assay to identify small molecule antagonists of the estrogen receptor alpha (ER-alpha) signaling pathway using the BG1 cell line - cell viability counter screen (AID 743081).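 Also: compound given together with 17beta-estradiol as the ER stimulus; nearly all actives have a fitted effect of over 45% in size.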 Also: potency is read from the fitted curve at half-maximal effect.
For another test, the target named is Aromatase (Homo sapiens) (UniProt P11511). Nature of the test: qHTS assay to identify aromatase inhibitors (AID 743083). Also: nearly all actives have a fitted effect of over 55% in size. Also: potency is read from the fitted curve at half-maximal effect.
The nature of test [9]: qHTS assay to identify aromatase inhibitors - cell viability counter screen (AID 743084).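 Also: cells stimulated with testosterone during compound exposure; nearly all actives have a fitted effect of over 55% in size.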 Also: potency is read from the fitted curve at half-maximal effect.
The target in test [10] is Aryl hydrocarbon receptor (Homo sapiens) (UniProt P35869). Nature of the test: qHTS assay to identify small molecule that activate the aryl hydrocarbon receptor (AhR) signaling pathway (AID 743085).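 Also: HG2L7.5c1 human HepG2 liver cells with stably integrated DRE-driven firefly reporter; series mostly up to about 70 µM; nearly all actives have a fitted effect of over 15% in size.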 In a few lines: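 Compounds were tested in HepG2 hepatocellular carcinoma cells harbouring a stably integrated luciferase gene under control of 20 DREs. Increased reporter signal after 24 h treatment at 37C was taken as AhR activation.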

A short description of test [11]: qHTS assay to identify small molecule that activate the aryl hydrocarbon receptor (AhR) signaling pathway - cell viability counter screen (AID 743086). Also: nearly all actives have a fitted effect of over 45% in size. Also: potency is read from the fitted curve at half-maximal effect. In a few lines: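 HepG2-AhR-luc (HG2L7.5c1) cells, 4000/well, treated 24 h at 37 C with compound; viability measured as CellTiter-Fluor fluorescence after 30 min in the same wells as the luciferase read.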
Test [12] is described as follows: qHTS assay to identify small molecule antagonists of the thyroid receptor (TR) signaling pathway (AID 743065). Also: nearly all actives have a fitted effect of over 55% in size. Also: potency is read from the fitted curve at half-maximal effect. In a few lines:
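GH3.TRE-Luc rat pituitary cells (two TREs driving luciferase) were dosed with compound, then stimulated with 1 nM T3 (final) for 23.5 h at 37 C. ONE-Glo luminescence was the read-out, with CellTiter-Fluor fluorescence as the cytotoxicity counter-screen.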

The target of test [13] is Peroxisome proliferator-activated receptor gamma (Homo sapiens) (UniProt P37231). Nature of the test: qHTS assay to identify small molecule agonists of the peroxisome proliferator-activated receptor gamma (PPARg) signaling pathway (AID 743094; active = well fitted activation curve with a large enough effect in the signal ratio in the repeat runs, not every such curve was filed as active; the % refers to the signal ratio). An outline of the steps: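 Following 5 h plating at 37C, PPARg-bla HEK293H cells receive compound or DMSO for 17 h; fluorescence intensity is recorded after LiveBLAzer B/G loading for 1 h at room temperature.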

Test [14] can be described thus: qHTS assay to identify small molecule antagonists of the peroxisome proliferator-activated receptor gamma (PPARg) signaling pathway - cell viability counter screen (AID 743194). Also: potency is read from the fitted curve at half-maximal effect; nearly all actives have a fitted effect of over 55% in size. In a few lines:
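Cytotoxicity counter screen in PPARg-bla HEK293H cells, same wells as reporter assay. Compounds plus 50 nM rosiglitazone (final) for 17 h at 37 C, then viability read by CellTiter-Glo luminescence.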

Test [15] is described as follows: qHTS assay for small molecule agonists of the antioxidant response element (ARE) signaling pathway - cell viability counter screen (AID 743203; calls by dose curve). In a few lines:
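Compounds in DMSO were pinned onto ARE-bla HepG2 cells plated 5 hrs earlier at 2,000 cells/well. Sixteen hours later at 37C/5% CO2, CellTiter-Glo was added and luminescence measured after 30 min at room temperature.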

Test [16] can be described thus: qHTS assay for small molecule activators of the heat shock response signaling pathway - cell viability counter screen (AID 743209). Also: nearly all actives have a fitted effect of over 50% in size. Also: potency is read from the fitted curve at half-maximal effect. In a few lines: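 Counter screen for cytotoxicity in HeLa HSE-bla reporter cells. Treatment was 5 h at 37 C; viability was detected by luminescent ATP assay (CellTiter-Glo) in the same wells as the beta-lactamase read.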
Test [17] in a line: qHTS assay for small molecule activators of the heat shock response signaling pathway (AID 743210; active = well fitted activation curve with a large enough effect in the signal ratio in the repeat runs, with a control signal flat, not every such curve was filed as active; the % refers to the signal ratio;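 also: HeLa cells with beta-lactamase reporter driven by heat shock elements; series mostly up to about 63 µM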). An outline of the steps:
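Quantitative high-throughput format using an engineered HeLa line in which heat shock response elements drive beta-lactamase; after 5 h with compound, cells received a B/G FRET substrate and fluorescence was read.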

Sequence of Estrogen receptor (Homo sapiens) (P03372 whole entry, looked up): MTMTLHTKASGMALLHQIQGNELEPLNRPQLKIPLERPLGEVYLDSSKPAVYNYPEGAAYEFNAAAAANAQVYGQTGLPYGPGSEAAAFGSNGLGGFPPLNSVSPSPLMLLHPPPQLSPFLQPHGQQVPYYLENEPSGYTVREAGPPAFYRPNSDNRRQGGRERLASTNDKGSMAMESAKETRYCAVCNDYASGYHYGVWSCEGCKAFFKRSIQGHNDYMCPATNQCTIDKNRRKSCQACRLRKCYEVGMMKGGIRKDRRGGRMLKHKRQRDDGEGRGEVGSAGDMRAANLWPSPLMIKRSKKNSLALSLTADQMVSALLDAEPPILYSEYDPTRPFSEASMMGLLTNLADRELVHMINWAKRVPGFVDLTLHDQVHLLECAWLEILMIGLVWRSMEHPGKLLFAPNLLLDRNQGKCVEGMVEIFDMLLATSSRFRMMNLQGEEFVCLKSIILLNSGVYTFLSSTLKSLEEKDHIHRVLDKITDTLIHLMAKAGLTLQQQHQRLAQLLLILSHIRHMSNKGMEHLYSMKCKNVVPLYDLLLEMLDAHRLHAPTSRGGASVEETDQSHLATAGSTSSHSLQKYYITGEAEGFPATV
Sequence of Aromatase (Homo sapiens) (P11511 whole entry, looked up): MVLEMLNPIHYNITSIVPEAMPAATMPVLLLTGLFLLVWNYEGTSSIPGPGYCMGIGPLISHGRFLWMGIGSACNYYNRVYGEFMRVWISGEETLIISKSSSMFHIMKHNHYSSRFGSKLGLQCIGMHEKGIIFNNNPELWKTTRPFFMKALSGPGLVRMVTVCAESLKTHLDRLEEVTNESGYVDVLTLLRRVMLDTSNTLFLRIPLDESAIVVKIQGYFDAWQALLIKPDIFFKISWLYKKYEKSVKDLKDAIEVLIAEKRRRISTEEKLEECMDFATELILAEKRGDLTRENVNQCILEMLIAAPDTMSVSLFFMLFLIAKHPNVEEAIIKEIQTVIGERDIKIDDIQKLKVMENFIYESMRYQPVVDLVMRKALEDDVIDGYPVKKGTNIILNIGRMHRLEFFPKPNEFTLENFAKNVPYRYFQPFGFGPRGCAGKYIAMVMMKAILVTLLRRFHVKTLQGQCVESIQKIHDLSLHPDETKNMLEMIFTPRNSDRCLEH
Sequence of Aryl hydrocarbon receptor (Homo sapiens) (P35869 whole entry, looked up): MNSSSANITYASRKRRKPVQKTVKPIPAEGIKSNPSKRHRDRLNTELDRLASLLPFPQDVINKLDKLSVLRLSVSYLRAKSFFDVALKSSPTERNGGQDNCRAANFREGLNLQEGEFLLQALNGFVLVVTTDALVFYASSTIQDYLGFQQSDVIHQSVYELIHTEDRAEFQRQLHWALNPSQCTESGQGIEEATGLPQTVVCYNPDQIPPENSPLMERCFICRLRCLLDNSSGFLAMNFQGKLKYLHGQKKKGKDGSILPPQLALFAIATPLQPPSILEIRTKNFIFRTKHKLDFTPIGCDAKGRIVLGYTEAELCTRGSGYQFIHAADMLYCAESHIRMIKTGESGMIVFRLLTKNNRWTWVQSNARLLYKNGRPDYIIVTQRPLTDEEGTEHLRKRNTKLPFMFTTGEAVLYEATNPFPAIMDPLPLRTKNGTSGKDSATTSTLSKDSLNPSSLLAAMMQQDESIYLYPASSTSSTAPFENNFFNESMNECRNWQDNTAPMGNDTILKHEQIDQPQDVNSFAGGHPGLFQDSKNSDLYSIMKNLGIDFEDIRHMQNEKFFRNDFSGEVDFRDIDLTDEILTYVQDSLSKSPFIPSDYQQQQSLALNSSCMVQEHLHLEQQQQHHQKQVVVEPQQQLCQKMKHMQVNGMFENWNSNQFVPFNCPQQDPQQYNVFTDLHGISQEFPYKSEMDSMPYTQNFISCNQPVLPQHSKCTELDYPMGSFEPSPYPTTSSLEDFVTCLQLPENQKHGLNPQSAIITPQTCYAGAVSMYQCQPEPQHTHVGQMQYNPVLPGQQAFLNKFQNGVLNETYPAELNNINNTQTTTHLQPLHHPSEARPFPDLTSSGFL
Sequence of Peroxisome proliferator-activated receptor gamma (Homo sapiens) (P37231 whole entry, looked up): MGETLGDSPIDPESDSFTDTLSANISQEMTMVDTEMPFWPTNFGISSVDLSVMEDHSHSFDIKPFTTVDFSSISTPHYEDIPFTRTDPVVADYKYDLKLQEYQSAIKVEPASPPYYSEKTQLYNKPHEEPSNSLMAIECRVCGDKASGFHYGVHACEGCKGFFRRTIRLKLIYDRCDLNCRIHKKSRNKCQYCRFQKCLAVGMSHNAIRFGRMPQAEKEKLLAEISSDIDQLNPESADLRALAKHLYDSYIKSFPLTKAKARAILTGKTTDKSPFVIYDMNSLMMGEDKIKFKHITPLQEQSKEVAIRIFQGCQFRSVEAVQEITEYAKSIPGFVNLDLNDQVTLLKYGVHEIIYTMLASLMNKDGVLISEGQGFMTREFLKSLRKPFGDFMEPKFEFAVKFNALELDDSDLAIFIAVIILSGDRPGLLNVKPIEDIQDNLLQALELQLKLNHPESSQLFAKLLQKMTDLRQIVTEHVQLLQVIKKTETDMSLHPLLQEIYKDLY

Turning to `CC/C=C\C/C=C\C/C=C\C/C=C\C/C=C\CCCC(=O)O`, the Potency result in test [1], in [2], in test [3], in test [4], in [5] and in test [6] was “inactive” each time. Moreover, the Potency result (in [7]; in test [8]; with Aromatase (Homo sapiens); in test [9]; in [10]; in test [11]) was “inactive” each time.
In the case of `CC(C)C[C@@H](NC(=O)[C@@H](O)[C@H](N)Cc1ccccc1)C(=O)O`, the Potency was 1.68 µM (active) in test [1], 2.37 µM (active) in test [8], 0.75 µM (active) in test [9] and 0.376 µM (active) in [11]. Also, the Potency entry (in test [12]; in test [2]; in [5]; in test [6]; in test [7]; in the test with Aromatase (Homo sapiens)) was “inactive” each time. Also, the Potency entry in test [10] and in [13] was “inactive” in each case.
As to `Cc1cc(Br)ccc1NC(=O)CCl`, the Potency is 21.7 µM (active) in [1]; 19.3 µM (active) in test [12]; 30.6 µM (active) in the test with Aromatase (Homo sapiens); 13.7 µM (active) in test [9]; 54.5 µM (active) in test [11]; 7.76 µM (active) in [14]. In addition, the Potency in [15] was 54.5 µM (active); in [16], 12.3 µM (active). The Potency result in test [2] and in test [5] was “inactive” each time.
As to `COc1cccc(-c2ccc(/C=C\CN3CCCCCC3)cc2Cl)c1`, the Potency is 21.6 µM (active) in test [1]; 21.6 µM (active) in [12]; 60.9 µM (active) with Aromatase (Homo sapiens); 43.4 µM (active) in [14]; 54.2 µM (active) in test [15]. Further, the Potency result in test [3], in test [4], in test [5], in test [8], in [10] and in [11] was “inactive” each time. Moreover, the Potency entry in [13] was “inactive”.
With `CN(C)CCOc1ccc(/C(=C(/CCCl)c2ccccc2)c2ccccc2)cc1`, the Potency in test [1] was 10.6 µM (active) and 10.2 µM (active); in [12], 11.9 µM (active) and 8.09 µM (active); with Aromatase (Homo sapiens), 21.1 µM (active) and 6.42 µM (active); in test [9], 45.5 µM (active); in test [11], “inactive and 40.5 µM (active)”; in [14], 25.8 µM (active). The Potency in test [15] was 16.1 µM (active); in [16] it was 28.9 µM (active). Also, the Potency entry in test [2], in [8] and in [10] was “inactive” in each case.
Consider `Cc1cc(F)ccc1-c1cc(N2CC[C@@H](O)[C@H]2CO)ncc1N(C)C(=O)C(C)(C)c1cc(C(F)(F)F)cc(C(F)(F)F)c1`, for which the Potency in [1] was 10.7 µM (active); in test [12], 9.54 µM (active); in test [4], 43 µM (active); in the test with Aromatase (Homo sapiens), 24 µM (active); in test [9], 42.6 µM (active); in test [11] it was 38 µM (active). Moreover, the values for the Potency in test [14], in [15] and in test [16] were 43 µM (active), 21.4 µM (active) and 19.2 µM (active), respectively. Moreover, the Potency result in [10] was “inactive”.
In the case of `CON=C1C[C@]2(C[C@@H]3C[C@@H](C/C=C(\C)C[C@@H](C)/C=C/C=C4\CO[C@@H]5[C@H](O)C(C)=C[C@@H](C(=O)O3)[C@]45O)O2)O[C@H](/C(C)=C/C(C)C)[C@H]1C`, the Potency was 5.31 µM (active) in [1]; 3.76 µM (active) and 5.31 µM (active) in test [12]; 6.01 µM (active) and 23.9 µM (active) in [4]. In addition, the Potency entry (with Aromatase (Homo sapiens); in [9]; in [10]; in test [11]) was “inactive” in each case.
With `CN1CCN(CCCN2c3ccccc3Sc3ccc(Cl)cc32)CC1`, the Potency in [1] was 6.68 µM (active); in test [12] it was 6.68 µM (active); in [11], 23.7 µM (active); in test [15], 29.8 µM (active). The Potency result in test [5], in test [7] and in [16] was “inactive” throughout. Besides, in test [17], the call was inactive.

For the origin of these results see PubChem BioAssay (Tox21).
